About 79,000 compounds went through this panel and 15% of them were active in at least one assay; those are over-represented in the sample as a whole. Unmarked numbers belong to inactive results. Active and inactive are the calls of the source. No stated cut-off is given here; in the data, active means growth inhibition above about 70%; inactive means the rest.
What was measured:
[1] = NCI Yeast Anticancer Drug Screen. Data for the rad50 strain (AID 155);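 further: 0% = growth of vehicle-only cultures of the same strain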; conditions: S. cerevisiae rad50 strain growth inhibition, stronger effect = higher value
In short: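 Readout: growth inhibition relative to vehicle-treated cultures. Compound exposure was carried out in a genetically defined yeast strain deficient in DNA damage repair.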

[2] = NCI Yeast Anticancer Drug Screen. Data for the mec2-1 strain (AID 157); conditions: S. cerevisiae mec2-1 strain, stronger effect = higher value
In short: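 Vehicle-treated cultures served as reference for growth inhibition of compound-exposed mec2-1 yeast.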

[3] = NCI Yeast Anticancer Drug Screen. Data for the sgs1 mgt1 strain (AID 161);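 further: 0% = growth of cultures given vehicle only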; conditions: S. cerevisiae sgs1 mgt1 strain, stronger effect = higher value
In short: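 Inhibition of yeast growth, normalised to vehicle-treated controls, is reported for a strain bearing genetic alterations in DNA damage repair.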

[4] = NCI Yeast Anticancer Drug Screen. Data for the cln2 rad14 strain (AID 165);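 further: 0% = growth equal to vehicle treated cultures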; conditions: S. cerevisiae cln2 rad14 strain, stronger effect = higher value
In short: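 Each compound was tested on cln2 rad14 yeast. Inhibition of growth was calculated against vehicle-exposed controls.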

[5] = NCI Yeast Anticancer Drug Screen. Data for the bub3 strain (AID 167); conditions: S. cerevisiae bub3 mutant strain, stronger effect = higher value
In short: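 Readout: yeast growth inhibition, expressed relative to vehicle-only wells. The test organism is a mutant strain from a panel with lesions in DNA repair or checkpoint genes.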

[6] = NCI Yeast Anticancer Drug Screen. Data for the mlh1 rad18 strain (AID 175); conditions: S. cerevisiae mlh1 rad18 strain growth inhibition, stronger effect = higher value
In short: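 Vehicle-treated cultures served as the reference for growth inhibition in a yeast strain carrying DNA damage repair alterations exposed to each compound.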

[7] = at 5.0 µM (retest, dose inferred, filed as 0.5)
[8] = at 50.0 µM (retest, dose inferred, filed as 5.0)

SMILES	growth inhibition [1, 7]	growth inhibition [1, 8]	growth inhibition ([1]; at 50.0 µM)	growth inhibition [2, 7]	growth inhibition [2, 8]	growth inhibition ([2]; at 50.0 µM)	growth inhibition [3, 7]	growth inhibition [3, 8]	growth inhibition ([3]; at 50.0 µM)	growth inhibition [4, 7]	growth inhibition [4, 8]	growth inhibition ([4]; at 50.0 µM)	growth inhibition [5, 7]	growth inhibition [5, 8]	growth inhibition ([5]; at 50.0 µM)	growth inhibition [6, 7]	growth inhibition [6, 8]	growth inhibition ([6]; at 50.0 µM)
O=C1c2ccccc2C(=O)c2ncccc21	14%	91% (active)	96.3% (active)	8%	86% (active)	94.4% (active)	8%	89% (active)	93.3% (active)	-2%	85% (active)	86.5% (active)	11%	87% (active)	91% (active)	37%	95% (active)	97.8% (active)
C/C(=N/NC(=S)N(C)C)c1ccccc1O	2%	13%	-28.2%	-34%	9%	86.3% (active)	-43%	16%	52%	18%	3%	77.9% (active)	-29%	21%	36.8%	-17%	28%	16.7%
S=c1[nH]nc(SCc2ccc(Cl)c(Cl)c2)c2[nH]cnc12	-4%	-13%	1.45%	-11%	-2%	9.2%	-14%	-14%	21.2%	-10%	-16%	28.8%	-8%	-8%	9.25%	-21%	-16%	5.2%
CC(C)Cc1ccc(C(C)/C=C2\CCC(CN3CCCCC3)C2=O)cc1 (configuration not stated)	93% (active)	98% (active)	92.3% (active)	90% (active)	99% (active)	94.2% (active)	84% (active)	98% (active)	94.2% (active)	80% (active)	99% (active)	92.7% (active)	98% (active)	98% (active)	93.2% (active)	94% (active)	98% (active)	89.6% (active)
CC(C)(C)c1cc(C(P(=O)(c2ccccc2)c2ccccc2)P(=O)(c2ccccc2)c2ccccc2)cc(C(C)(C)C)c1O	3%	96% (active)	97.9% (active)	-5%	92% (active)	93.7% (active)	-8%	97% (active)	98.1% (active)	2%	88% (active)	94.7% (active)	-4%	93% (active)	96.3% (active)	-3%	92% (active)	96.7% (active)
CC1(C)CC[C@]2(C(=O)O)CC[C@]3(C)C(=CC[C@@H]4[C@@]5(C)C[C@H](O)[C@H](O)[C@@](C)(C(=O)O)[C@@H]5CC[C@]43C)[C@@H]2C1	100% (active)	99% (active)	91.2% (active)	100% (active)	100% (active)	94.1% (active)	99% (active)	99% (active)	92.7% (active)	99% (active)	99% (active)	92% (active)	99% (active)	99% (active)	92% (active)	100% (active)	100% (active)	88.7% (active)
COc1ccccc1Nc1nc(SC)ncc1SC	-4%	91% (active)	95.1% (active)	-12%	75% (active)	96.4% (active)	-5%	69%	94% (active)	-8%	30%	41.9%	1%	93% (active)	98% (active)	-6%	82% (active)	92.2% (active)
CC1(C)CC(=O)C2=C(C1)OC1=C(C(=O)CC(C)(C)C1)C2CC(c1ccccc1)c1ccc(O)c(O)c1O (configuration not stated)	22%	30%	72.2% (active)	6%	-8%	22.8%	9%	2%	48.3%	5%	18%	28.2%	-11%	-23%	36%	30%	10%	56%
Cc1cc(N(CCOS(C)(=O)=O)CCOS(C)(=O)=O)ccc1C=Nc1cc(Br)c(O)c(Br)c1	4%	71% (active)	82.5% (active)	-93%	63%	72.6% (active)	2%	53%	84.2% (active)	4%	43%	50.4%	2%	24%	21.1%	22%	91% (active)	95.8% (active)
CC1=C(C(=O)Nc2cccc(Cl)c2)C(c2ccccc2F)C(C(=O)Nc2cccc(Cl)c2)=C(C)N1	44%	44%	71.3% (active)	49%	49%	81.8% (active)	37%	37%	86.2% (active)	36%	36%	85.1% (active)	56%	56%	86.8% (active)	62%	62%	87.7% (active)
Oc1ccc(Br)cc1C=Nc1c(NC2CCCCC2)oc2ccc(Br)cc12	-4%	9%	-9.35%	3%	-2%	39.4%	11%	22%	41.8%	-18%	0%	37%	-12%	43%	53.4%	-4%	29%	50.5%
C=Cc1cc(N=Nc2ccc([N+](=O)[O-])cc2)ccc1N(C)C	6%	12%	48%	-1%	-2%	4.2%	3%	25%	4.6%	-2%	-15%	-25.9%	2%	6%	2.55%	-9%	-12%	47.7%
O=[N+]([O-])c1ccc(Sc2ccc([N+](=O)[O-])o2)o1	93% (active)	99% (active)	99.2% (active)	94% (active)	100% (active)	99.5% (active)	97% (active)	100% (active)	99.4% (active)	71% (active)	99% (active)	99.2% (active)	96% (active)	99% (active)	99.5% (active)	98% (active)	99% (active)	99.1% (active)
CCCCNC(=S)N/N=C/c1cccc(C)n1	-3%	98% (active)	1.35%	-8%	98% (active)	32.5%	-16%	98% (active)	59.2%	-11%	99% (active)	17.4%	-27%	97% (active)	42.5%	8%	99% (active)	-11.1%
c1ccc2c(c1)CC1c3[nH]c4ccccc4c3CCN21 (configuration not stated)	-6%	-5%	88.3% (active)	9%	6%	76.9% (active)	-8%	-10%	82.8% (active)	22%	31%	88.2% (active)	6%	23%	77.7% (active)	7%	3%	74% (active)
CC(C(=O)O)C(N)C(=O)O (configuration not stated)	-1%	4%	99.5% (active)	-1%	-6%	99.6% (active)	-2%	2%	99.3% (active)	6%	-6%	99.5% (active)	4%	-7%	99.6% (active)	-2%	3%	99.5% (active)
O=C1OC(OC/C(Br)=C(/Br)COC2OC(=O)C(Cl)=C2Cl)C(Cl)=C1Cl (configuration not stated)	93% (active)	99% (active)	99.2% (active)	64%	99% (active)	99.4% (active)	97% (active)	100% (active)	98.9% (active)	71% (active)	98% (active)	97.3% (active)	84% (active)	99% (active)	98.8% (active)	97% (active)	99% (active)	98.7% (active)
COC(=O)C1(NC(=O)C(CC(=O)OCc2ccccc2)NC(=O)OCc2ccccc2)CCCCCC1 (configuration not stated)	3%	30%	63%	-1%	41%	8.9%	-12%	25%	50.3%	-2%	47%	71.5% (active)	-22%	66%	56.8%	-3%	64%	59.1%
O=[N+]([O-])c1cc(Br)cc2c1nc(NCCCO)c1ccccc12	42%	93% (active)	95.7% (active)	11%	92% (active)	96.4% (active)	43%	96% (active)	98.5% (active)	33%	89% (active)	94.3% (active)	12%	96% (active)	94.6% (active)	59%	97% (active)	98.8% (active)

Reference: PubChem BioAssay (NCI)
